# Data from ChEMBL document CHEMBL4513216, “Probing the Open Global Health Chemical Diversity Library for Multistage-Active Starting Points for Next-Generation Antimalarials” (ACS Infect Dis, 2020).
# In all, about 69,000 compounds went through this assay and about 8,600 (12%) showed an effect of 50% or more. The list comes from a sample in which strong results are over-represented; it also holds similar structures and randomly drawn compounds.
# Test system: Plasmodium berghei
# Assay: Screen against P. berghei liver stage (PbLuc), transformed with Luciferase, at 10uM
# Assay type: functional, HepG2
# Conditions: tested at 10 uM
row,SMILES,INHIBITION
1,Cc1noc(C)c1CN1CCc2ncnc(-c3cccnc3)c2CC1,25.8%
2,COCC1c2c(cnn2C)CCN1Cc1ccc(C)cc1 (stereo not drawn),31.7%
3,COc1ccccc1N1CCN(Cc2ncc(C)c(OC)c2C)CC1=O,37.4%
4,CS(=O)(=O)N1CC2(CCN(CC3CCCCC3)CC2)Cc2ccccc21,46.6%
5,Cc1nnc(N2C[C@H]3OCC[C@H]3[C@H](C(=O)NCC3CC3)C2)s1,66.9%
6,O=C(c1ccncc1)N1CCC2(CC1)C(=O)Nc1ccccc12,-16.9%
7,COCCO[C@H]1CCN(Cc2ccsc2)[C@H]1Cc1cccnc1,-67.6%
8,CN1CCC(c2n[nH]c(=O)n2CC2CCCCC2)CC1,40.6%
9,O=C(c1ccncc1)N1C[C@H]2CC[C@@H](C1)N(S(=O)(=O)c1cccnc1)C2,-66.4%
10,Cc1nc(C)n(CC2CCCN2CCOc2ccccc2C#N)n1 (stereo not drawn),17.4%
11,CN(Cc1ccccc1)c1ncccc1CNC1CN2CCC1CC2 (stereo not drawn),62.6%
12,CCc1nc(CNc2cc(C)nc(-c3cccnc3)n2)cs1,54.9%
13,CCc1nnc(C(C)N2CCCN(C(=O)OCC(C)C)CC2)o1 (stereo not drawn),36.5%
14,Cc1cc(C)c(C(=O)N(C)CCN(C)C(=O)OC(C)(C)C)[nH]1,11.4%
15,COCCC(=O)N1CCC2(CCCN2Cc2cccc(Cl)c2)C1 (stereo not drawn),47.9%
16,Cc1nn(C)c2c(NCCn3cccn3)ncnc12,-37.2%
17,Cc1cc(C)n(CC2CCCN2Cc2nc(N)c3ccccc3n2)n1 (stereo not drawn),37.9%
18,Cn1cc(N2CC3(CCN(Cc4nccs4)CC3)OCC2=O)cn1,26.3%
19,Cn1ncc2c(=O)[nH]c(CN3CCCC3Cc3ccc(F)cc3)nc21 (stereo not drawn),-5.07%
20,CC(C)c1noc(-c2ccc(-n3cnc(C(=O)O)c3)nc2)n1,2.49%
21,COc1cccc2c(=O)n(Cc3cc(C4CC4)[nH]n3)cnc12,-6.94%
22,CCc1ccccc1CNC(=O)CCc1cnn(C)c1,16.6%
23,CC(=O)N1CCCN(Cc2ccon2)c2ccccc21,32.3%

row,SMILES,INHIBITION
1,CCn1nc(C)c(CCN2CC3(CCOC3)CCC2=O)c1C (stereo not drawn),56.6%
2,Cn1cc(CN2CCS(=O)(=O)C(C)(C)C2)cn1,44.3%
3,COc1ccc(CN2CCCn3cnc(COC(C)C)c3C2)cc1,56.7%
4,CCN(Cc1nc2c(cnn2C)c(=O)[nH]1)Cc1cccs1,44.6%
5,CC(C)(C)c1nc(CNc2cc3c(cc2Cl)NC(=O)CO3)no1,5.91%
6,Cc1nc(C)c(C(=O)N2CCc3nnc(C4CCCCN4C)n3CC2)s1 (stereo not drawn),-12.4%
7,CCc1nc(CN2CCCN(c3ncnc4sccc34)CC2)no1,95.1%
8,CC(=O)Nc1cccc(OCCNC(=O)N(C)Cc2ccccc2)c1,80.8%
9,CCCOc1ccc2ccccc2c1CN1CC[C@@]2(O)CCNC[C@H]2C1,5.41%
10,CCCc1cncnc1N1CCC(NCc2cc3ccccc3[nH]2)CC1,88.2%
11,Cc1n[nH]c(C)c1NC(=O)CN1CCCC1c1c(C)nn(C)c1C (stereo not drawn),9.54%
12,CC1CCN(CCCNS(=O)(=O)Cc2ccccc2F)CC1,26.9%
13,O=C(NCCN1CCOCC1)c1ccnn1-c1ccc2ccccn12,94%
14,CC(=O)NCc1cncc(C2CCCN2C2CCOCC2)n1 (stereo not drawn),-4.15%
15,CCn1nc(CC(C)C)cc1C(=O)N1CC[C@@H](O)C1,26.8%
16,O=C(NN1CCCc2ccccc21)c1c[nH]c(=O)[nH]1,32.3%
17,CCOC(=O)CCC(=O)NC(C)c1ccc(NC(=O)CC)cc1 (stereo not drawn),37.1%
18,O=C(C1CC=CC1)N1CC[C@@H]2O[C@H](COCC3CCOCC3)CC[C@@H]21,21.6%
19,O=C(Nc1ccc2c(ccn2CCN2CCOCC2)c1)c1ccccn1,-4.15%
20,CCn1ccnc1C1CCN(Cc2cccc(C)n2)CC1,24.2%
21,CN1CCCC2(CC1)CCN(C(=O)CCc1ccccc1O)CC2,56.5%
22,CCc1nc(C)cn1C(=O)Nc1ccccc1,48.6%
23,OCCN1CCCCC1C1OCCO1 (stereo not drawn),-45.2%

row,SMILES,INHIBITION
1,CC(C)C(=O)NS(=O)(=O)c1ccc2c(c1)N(C)CCC2,39.2%
2,CNc1cc(N2CCCC2CNCc2cnc(C)s2)ncn1 (stereo not drawn),7.61%
3,O=C(Nc1cccnc1)[C@H]1C[C@H]2CN(C(=O)NC3CCCC3)C[C@@H]1O2,9.67%
4,c1cncc(COCc2nnn3c2CN(Cc2ccsc2)CC3)c1,-9.26%
5,Cc1ncc(CN2CCCC(O)(c3ccc(F)cc3)CC2)n1C (stereo not drawn),21.255%
6,COc1cccc(-n2nnc(C(=O)N3CCN(C)CC3C)c2C)c1 (stereo not drawn),68.3%
7,CN1CCCC1c1ccc(C(=O)Nc2c3c(nn2C)CCC3)s1 (stereo not drawn),56%
8,Cc1nn(-c2ccccn2)c2c1C(c1cnn(C)c1)SCC(=O)N2 (stereo not drawn),41.5%
9,Cc1ccc(NC(=O)Cn2ncc(SCC(N)=O)c(Cl)c2=O)c(F)c1,64.5%
10,Nc1nc2c(c(NCc3ccncc3)n1)CCCC2,-68.2%
11,Cc1ncsc1C(=O)N1CC[C@@H]2[C@@H](CC1)OCCN2c1cccnc1,65.1%
12,CCSc1cc(C(=O)NCCNC(=O)N(C)C)ccn1,-22.8%
13,CC(=O)Nc1ccc(CNc2cccc(OCCF)c2)cc1,25.2%
14,Cc1csc(NC(=O)c2cccnc2N2CCOCC2)n1,-3.39%
15,CC(=O)N1CCN(C(=O)c2cccc(OCc3cscn3)c2)CC1,1.82%
16,CNC(=O)C1(CCCc2ccccn2)CCN1Cc1coc(C)n1 (stereo not drawn),9.05%
17,COc1cc(N2CCC3(CC2)CC(N2CCN(C)CC2)CO3)ncn1 (stereo not drawn),26%
18,COc1ccc(OC)c(C(C)NS(=O)(=O)c2cnn(C)c2)c1 (stereo not drawn),11.2%
19,O=C(NCCn1cccc1)C(c1ccccc1)N1CCCC1 (stereo not drawn),15.4%
20,CCNC(=O)c1cnc(Sc2nccn2C)c(Cl)c1,62.8%
21,Fc1ccc(CN2CCCC(Cn3cncn3)C2)c2ncccc12 (stereo not drawn),-44.8%
22,CC(C)c1nc(C2CCCN2CC(=O)Nc2ccc(Cl)cn2)no1 (stereo not drawn),54.6%
23,Cn1nccc1C(=O)N1C[C@@H]2CN(S(C)(=O)=O)CCO[C@@H]2C1,40.5%

row,SMILES,INHIBITION
1,CC(C)N(C)S(=O)(=O)c1ccc2c(c1)CCN(C(=O)c1cnccn1)C2,28.8%
2,CS(=O)(=O)NCCNCc1ccc(Br)s1,-40.7%
3,Cc1cc(N2CCOC(C)(C(=O)N(C)C)C2)ncn1 (stereo not drawn),37.8%
4,CN1CCN(C(=O)c2cc3c(s2)CCN3C(=O)C2CC2)CC1,-29.8%
5,COCCNC(=O)c1ccc2c(=O)n3c(nc2c1)CCCCC3,40.8%
6,COCCCN(Cc1cnc(-c2cccs2)nc1)C1CCN(C)CC1,13%
7,c1ccc(N2CCC(OCC3CCCCO3)CC2)nc1 (stereo not drawn),62.9%
8,CN1CC(C(=O)Nc2ccc(OCC(F)(F)C(F)F)nc2)CC1=O (stereo not drawn),-14.6%
9,O=C(CN(CC(O)c1ccc(F)cc1)C1CC1)NC(C1CC1)C1CC1 (stereo not drawn),45.7%
10,CNC(=O)C1(CCCc2ccccn2)CN(Cc2scnc2C)C1,30.4%
11,CCc1nc(NS(=O)(=O)c2cc(C)ccc2F)no1,-7.9%
12,COc1c(CNC(c2ccccc2)c2ccc(F)cc2)c(C)nn1C (stereo not drawn),35.4%
13,Fc1ccc(CN2Cc3nccn3CC(CN3CCOCC3)C2)cc1 (stereo not drawn),32.2%
14,COC(=O)c1ccoc1CN(C)CC(=O)NC1CCS(=O)(=O)C1 (stereo not drawn),17.9%
15,CN(Cc1cn2ccccc2n1)C1CCCN(c2cccnn2)C1 (stereo not drawn),16.7%
16,Cc1n[nH]c(CCC(=O)N2CCOC(Cc3ccccc3)C2)c1C (stereo not drawn),7.19%
17,CC(C)OCCN(C)C(C)c1cccc(S(N)(=O)=O)c1 (stereo not drawn),26.3%
18,CC(C)(C)c1nnc(CN2CCN(C(=O)N3CCCCC3)CC2)o1,29.5%
19,CCn1cc2c(n1)CN(CC1CC1)CC2COCC1CC1 (stereo not drawn),19.3%
20,CCOc1nnc(CN2CCCC(c3nc4ccccc4[nH]3)C2)s1 (stereo not drawn),22.8%
21,O=C(Cn1cccc(S(=O)(=O)N2CCCC2)c1=O)c1ccccc1Cl,16.6%
22,C=Cc1ccc(C(=O)N2CCCC(Nc3ccc(F)cc3)C2)cc1 (stereo not drawn),36.8%
23,CC1=C(C#N)C(=O)NC(=O)/C1=C\c1c(C)[nH]n(-c2ccc(Cl)cc2)c1=O,11.5%

row,SMILES,INHIBITION
1,CCOC(=O)C1(CCOC)CCCN(Cc2nccn2CC)C1 (stereo not drawn),62.2%
2,O=C(CN1CC(c2nc(C3CC3)no2)C1)NCC1CCCO1 (stereo not drawn),48%
3,Cc1nnc2ccc(N3CCN(Cc4nccn4C)CC3)nn12,43.4%
4,O=C(Nc1ccccc1N1CCOC1=O)N1CCc2sccc2C1,18.4%
5,CCc1c(O)nc2nc(N3CCCC3)nn2c1C,44.1%
6,Cc1nc(C)n(CC2CCCCN2Cc2ncc(C(C)(C)C)o2)n1 (stereo not drawn),31%
7,CN(Cc1ccc(C#N)cc1)Cc1noc(C(C)(C)C)n1,53.5%
8,O=C(NC1CCCC1)[C@@H]1CN(Cc2nccs2)C[C@H]2OCC[C@H]21,32.4%
9,Cc1nc(C(=O)N2CCCC(n3cncn3)C2)cs1 (stereo not drawn),31.1%
10,Cc1ccc(S(=O)(=O)Nc2ccc(N3CCSCC3)c(C(=O)O)c2)s1,43.9%
11,Cn1ccnc1CN1CCN(Cc2noc(C3CC3)n2)CC1,-15.5%
12,NC(=O)CC1CCN(C(=O)NCc2ccccc2-n2cccn2)CC1,56.3%
13,CC(=O)Nc1ccc2c(c1)CN(C(=O)c1ccco1)CC2,55.7%
14,CCN(CC)S(=O)(=O)N1CCCC1c1cccc(Nc2ncc(C)s2)n1 (stereo not drawn),76.1%
15,CCOC(=O)c1cnn(C2CCN(C(=O)CC(C)(C)C)CC2)c1N,-17.4%
16,N[C@H]1CN(C(=O)c2ccc(Cl)cc2O)C[C@@H]1C1CC1,61%
17,O=C1[C@@H]2CC[C@@H](CN(Cc3nnc(C4CC4)o3)C2)N1Cc1cscn1,-28.4%
18,CS(=O)(=O)N[C@@H]1CCN(Cc2cccnc2)[C@H]1Cc1ccccc1,52%
19,Cn1nnc2c1CCN(Cc1ccncc1)C2COCC1CC1 (stereo not drawn),35.4%
20,O=C(CCn1ccc2ccccc21)N1CCC(Nc2cccnn2)CC1,-35.2%
21,N[C@@H]1CCC[C@@H](Oc2ccc(F)cc2Oc2cccc(F)c2)[C@@H]1O,23.2%
